{"source": "paper PMC5540273", "about": "(PLoS ONE, 2017);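 also: KINOMEscan kinase panel screen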", "data": [{"tested_on": "MAP3K1", "details": "concentration: 1 μM, replicates: in singlicate; n = 1", "units": {"%Inh": "%"}, "values": [{"compound": "CCc1nc(-c2cccc(C)c2)c(-c2ccnc(NCc3ccccc3)c2)s1", "%Inh": 0}, {"compound": "O=c1cc(N2CCOCC2)nc2n(Cc3cccc4ccccc34)ccn12", "note": "[GSK2333389]", "%Inh": 8}, {"compound": "CN1c2ccc(NCc3ccc(F)cc3)cc2-c2c(cnn2C)S1(=O)=O", "%Inh": 0}, {"compound": "Cc1ccc(NC(=O)c2ccnc(N3CCN(C)CC3)c2)cc1-c1ccc(C(=O)NCC2CC2)cc1", "note": "[GW775604]", "%Inh": 0}, {"compound": "Cc1ccc(C(=O)NCC(N)=O)cc1-n1c(C)cc(OCc2ccc(F)cc2F)c(Br)c1=O", "%Inh": 0}, {"compound": "COCCNC(=O)c1ccc(-c2cc(C(=O)NC3CC3)cc(F)c2C)cc1", "note": "[GW868318]", "%Inh": 35}, {"compound": "COc1ccc(Nc2ncc(C#N)c(Nc3ccccc3C(N)=O)n2)cc1N1CCN(C)CC1.Cl", "note": "[GSK1558669]", "%Inh": 38}, {"compound": "COc1ccc(S(=O)(=O)NC2CCN(c3cc(C)nc(Nc4cccc(C#N)c4)n3)CC2)cc1.O=C(O)C(F)(F)F", "note": "[GSK1653539]", "%Inh": 3}, {"compound": "COc1ccc(Nc2nccc(N3CCC(NC(=O)Nc4cc(C)ccc4C)C3)n2)cc1", "note": "(stereo not shown) [GSK1379741]", "%Inh": 11}, {"compound": "CC(C)(C)n1cnc2c(N)ncnc21", "note": "[SKF-97359]", "%Inh": 0}, {"compound": "COc1cc2ncn(-c3cc(OCc4sccc4Cl)c(C(N)=O)s3)c2cc1OC", "note": "[GSK448459]", "%Inh": 88}, {"compound": "COC(=O)Nc1nc2cc(Oc3ccc(NC(=O)Nc4cc(F)ccc4F)cc3)ccc2[nH]1.Cl", "note": "[GW701424]", "%Inh": 0}, {"compound": "Cc1c2ccc(N(C)c3ccnc(Nc4cccc(S(N)(=O)=O)c4)n3)cc2nn1Cc1ccccc1.Cl.Cl", "note": "[GW787226]", "%Inh": 0}, {"compound": "O=C(NCCNc1ccnc(Nc2ccc(F)cc2)n1)c1cc2ccccc2s1", "note": "[GSK1379874]", "%Inh": 0}, {"compound": "CCn1cnc2c(N)ncnc21", "note": "[GW345098]", "%Inh": 18}, {"compound": "O=C1Cc2cc(Nc3nc(NCc4cccc(S(=O)(=O)C(F)(F)F)c4)ncc3C(F)(F)F)ccc2N1", "%Inh": 2}, {"compound": "Cl.Oc1cccc(Nc2ccnc3cc(-c4ccncc4)ccc23)c1", "note": "[GW494601]", "%Inh": 1}, {"compound": "Cn1cc(-c2ccc3c(c2)CCN3C(=O)Cc2ccccc2Cl)c2c(N)ncnc21", "note": "[GSK2608885]", "%Inh": 7}, {"compound": "NS(=O)(=O)CCc1cccc(Nc2nccc(-c3c(-c4cccc(NC(=O)c5c(F)cccc5F)c4)nn4ccccc34)n2)c1", "note": "[GSK336735]", "%Inh": 13}, {"compound": "O=c1cc(N2CCOCC2)nc2n(Cc3cccc(Cl)c3Cl)c(C3CC3)nn12", "note": "[GSK2358994]", "%Inh": 14}, {"compound": "COc1ccc(COc2cc(-n3cnc4ccccc43)sc2C(N)=O)cc1", "note": "[GSK1024304]", "%Inh": 0}, {"compound": "c1ccc(-c2n[nH]cc2-c2ccnc3ccccc23)nc1", "note": "[GW271431]", "%Inh": 16}, {"compound": "CN(C1=C(c2ccccc2)C(=O)NC1=O)c1ccccc1", "note": "[SB-334860]", "%Inh": 9}, {"compound": "COc1ccc(CNC(=O)NC2CCN(c3ccnc(Nc4ccc(OC)cc4)n3)C2)cc1", "note": "(stereo not shown) [GSK1379727]", "%Inh": 0}, {"compound": "COc1cc2c(cc1OC[C@@H](O)CO)ncc1c3ccc(C#N)cc3[nH]c21", "%Inh": 0}, {"compound": "c1ccc(-c2cc(-c3c[nH]nc3-c3ccccn3)ccn2)cc1", "note": "[GW576604]", "%Inh": 0}, {"compound": "Cc1cccc(-c2nc(-c3ccc(S(C)(=O)=O)cc3)sc2-c2ccncc2)c1", "%Inh": 12}, {"compound": "Cc1cccc(Cn2ccn3c(=O)cc(N4CCOCC4)nc23)c1", "note": "[GSK2297542]", "%Inh": 8}, {"compound": "Fc1ccc(-c2nn3c(OCC(F)(F)F)cccc3c2-c2ccncc2)cc1", "note": "[GW514784]", "%Inh": 0}, {"compound": "N#Cc1c(N2CCOCC2)sc(-c2ccn[nH]2)c1-c1ccc(Cl)cc1", "%Inh": 5}, {"compound": "COc1cc2c(cc1OCCN1CCN(C)CC1)ncc1c3ccc(C#N)cc3[nH]c21", "%Inh": 0}, {"compound": "CC(=O)Nc1ccc(COc2ccc(Nc3ccnc4cc(-c5ccccn5)ccc34)cc2)cc1.Cl", "note": "[GW440148]", "%Inh": 11}, {"compound": "[2H]C([2H])(c1cccc(C(F)(F)F)c1C)n1ccn2c(=O)nc(N3CCOCC3)cc12", "note": "[GSK2336394]", "%Inh": 0}, {"compound": "COc1ccc(Nc2nccc(N3CCC(NC(=O)Nc4cccc(C(C)=O)c4)C3)n2)cc1", "note": "(stereo not shown) [GSK1379731]", "%Inh": 14}]}]}
